These results are taken from PubChem BioAssay (Tox21).

Molecules are shown by their SMILES. Active and inactive are the calls of the source. Entries that show only a call come without a potency. Calls follow the shape of the dose curve; as a rule, active = well fitted activation curve with a large enough effect in the repeat runs; inconclusive = weak or mixed curves; inactive = flat fitted curve, though single readings scatter.
Potency is read from the fitted curve at half-maximal effect.

Androgen receptor (Homo sapiens), sequence (P10275 whole entry, looked up): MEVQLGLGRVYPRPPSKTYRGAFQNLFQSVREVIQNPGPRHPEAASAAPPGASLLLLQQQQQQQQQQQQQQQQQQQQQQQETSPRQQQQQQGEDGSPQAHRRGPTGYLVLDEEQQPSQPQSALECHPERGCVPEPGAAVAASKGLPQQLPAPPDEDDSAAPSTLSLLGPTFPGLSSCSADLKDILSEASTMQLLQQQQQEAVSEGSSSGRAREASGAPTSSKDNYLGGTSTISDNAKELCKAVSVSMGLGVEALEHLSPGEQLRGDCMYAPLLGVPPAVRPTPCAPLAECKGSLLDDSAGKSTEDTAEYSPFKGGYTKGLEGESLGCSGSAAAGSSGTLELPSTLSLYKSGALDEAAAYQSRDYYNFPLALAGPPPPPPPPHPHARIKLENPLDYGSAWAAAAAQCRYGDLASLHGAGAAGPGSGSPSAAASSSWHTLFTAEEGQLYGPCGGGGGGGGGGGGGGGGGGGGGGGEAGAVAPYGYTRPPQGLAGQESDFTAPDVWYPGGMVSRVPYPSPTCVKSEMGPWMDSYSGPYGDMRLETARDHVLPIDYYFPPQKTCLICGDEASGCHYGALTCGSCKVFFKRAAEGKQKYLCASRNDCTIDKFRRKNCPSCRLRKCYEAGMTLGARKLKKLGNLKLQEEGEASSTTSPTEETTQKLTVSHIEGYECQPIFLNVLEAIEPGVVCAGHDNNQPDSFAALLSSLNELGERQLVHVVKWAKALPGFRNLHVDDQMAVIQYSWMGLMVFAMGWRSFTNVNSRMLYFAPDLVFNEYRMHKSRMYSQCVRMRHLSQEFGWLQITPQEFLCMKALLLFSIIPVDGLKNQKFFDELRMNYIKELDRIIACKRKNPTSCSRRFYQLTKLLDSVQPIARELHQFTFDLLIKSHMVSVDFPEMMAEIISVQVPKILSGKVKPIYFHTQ

The target of the assay is Androgen receptor (Homo sapiens) (UniProt P10275). Nature of the assay: qHTS assay to identify small molecule agonists of the androgen receptor (AR) signaling pathway using the MDA cell line (AID 743040; also: nearly all actives have a fitted effect of over 20% in size). The note with it: MDA-kb2 AR-luc cells, MMTV luciferase, 16 h; series mostly up to 70.3 µM. An excerpt:
National Center for Advancing Translational Sciences [NCATS]
NIH Chemical Genomics Center [NCGC]
U.S. Environmental Protection Agency [EPA]
National Institutes of Environmental Health Sciences [NIEHS]
National Toxicology Program [NTP]
U.S. Food and Drug Administration [FDA]
Androgen receptor (AR), a nuclear hormone receptor, plays a critical role in AR-dependent prostate cancer and other androgen related diseases. Endocrine disrupting chemicals (EDCs) and their interactions with steroid hormone receptors like AR may cause disruption of normal endocrine function as well as interfere with metabolic homeostasis, reproduction, developmental and behavioral functions. To identify the compounds that activate AR signaling, MDA-kb2 AR-luc cell line (from ATCC, deposited by Wilson et al.) was used to screen the Tox21 10K compound library. MDA-kb2 AR-luc cell line is human breast carcinoma cell line that was stably transfected with a luciferase reporter gene under control of the MMTV promoter containing response elements for both androgen receptor (AR) and glucocorticoid receptor (GR).
Tox21 Assay Protocol Summary:
MDA-kb2 AR-luc cells were dispensed at 3,000 cells/5 uL/well of culture medium into white wall/solid-bottom 1536-well plates using a Multidrop Combi (ThermoFisher Scientific, Waltham, MA) dispenser. After the assay plates were incubated at 37C and 0% CO2 for 5 h, 23 nL of compounds dissolved in DMSO, positive controls or DMSO only was transferred to the assay plate by a Pintool station (Kalypsys, San Diego, CA). The plates were incubated at 37C and 0% CO2 for 16 h. Then 4 uL of ONE-Glo reagent (Promega, Madison, WI) was added to each plate using a Bioraptr Flying Reagent Dispenser (FRD) workstation (Beckman Coulter, Indianapolis, IN, USA) and luminescence was quantified on a ViewLux (PerkinElmer, Shelton, CT) plate reader after 30 min incubation at room temperature.
(qHTS replaces the single test concentration by a dilution series.)
In the case of `CN(C)CCOC(c1ccccc1)c1ccccc1` (tested in a mixture with another compound), the Potency entry is “inactive”.

Consider `CCCCCCOc1ccc(O)cc1`, for which the Potency entry was “inactive”.

For `O=C(O)Cc1ccc(OCCNC[C@H](O)c2ccccc2)cc1`, the Potency entry was “inactive”.

Turning to `CCN(CC)CCOC(=O)C1(C2CCCCC2)CCCCC1`, the Potency result was “inactive”.

As for `CCN1CCN(c2cc(-c3ccc(F)cc3)c3c(n2)CCCCCC3)CC1`, the Potency result is “inactive”.

Take `CN(C)c1ccc(N=NS(=O)(=O)O)cc1`: the Potency result is “inactive”.

As for `NC(=O)C(=O)N/N=C/c1ccc([N+](=O)[O-])o1`, the Potency entry is “inactive”.

In the case of `NC(=O)c1ccccc1N`, the Potency entry was “inactive”.

Turning to `CC(NCCC(c1ccccc1)c1ccccc1)c1ccccc1` (stereo not given), the Potency entry was “inactive”.

With `CC1(C)C(=O)N(Br)C(=O)N1Br`, the Potency result was “inactive”.

Consider `CC1=C(/C=C/C(C)=C/C=C/C(C)=C/C(=O)Nc2ccc(O)cc2)C(C)(C)CCC1`, for which the Potency result was “inactive”.

Turning to `O=C1C=CC(=O)N1c1ccccc1`, the Potency result was “inactive”.

Consider `COCC(=O)O[C@]1(CCN(C)CCCc2nc3ccccc3[nH]2)CCc2cc(F)ccc2[C@@H]1C(C)C`, for which the Potency entry was “inactive”.

Consider `C=C1C(C)(C)[C@@]2(Cl)C(Cl)[C@]1(Cl)C(Cl)(Cl)C2(Cl)Cl` (stereo not given in full), for which the Potency result is “inactive”.

Regarding `C=CC(C)(CCC=C(C)C)OC(=O)/C=C/c1ccccc1` (stereo not given), the Potency entry is “inactive”.

For the compound `CCOC(=O)C1=C(C)NC(C)=C(C(=O)OCC)C1c1ccccc1/C=C/C(=O)OC(C)(C)C`, the Potency result is “inactive”.

In the case of `Cc1oc(-c2ccccc2)nc1CCOc1ccc(C[C@H](Nc2ccccc2C(=O)c2ccccc2)C(=O)O)cc1`, the Potency entry was “inactive”.

For the compound `COc1cc(C(C)C)c2c(c1)S(=O)(=O)N(COc1cc(=O)n3cccc(OCCN4CCCCC4)c3n1)C2=O`, the Potency result was “inactive”.

In the case of `Cc1c(C(=O)O)cccc1[N+](=O)[O-]`, the Potency result is “inactive”.

Consider `O=C(Oc1ccccc1)c1cccc(C(=O)Oc2ccccc2)c1`, for which the Potency result is “inactive”.

`c1ccc(Sc2ccccc2)cc1`: the Potency entry was “inactive”.

In the case of `O=C1c2c(O)ccc(O)c2C(=O)c2c(NCCNCCO)ccc(NCCNCCO)c21`, the Potency result is “inactive”.

As for `N#CSCSc1nc2ccccc2s1`, the Potency result is “inactive”.

Regarding `NC(=O)c1nc(-c2cccc(-c3cc(F)ccc3OCC(F)(F)C(F)(F)F)c2)n[nH]1`, the Potency result is “inactive”.

Take `Oc1ccc(-c2ccccc2)c(Cl)c1`: the Potency is 68.6 µM (active).

For the compound `O=C(NO)c1ccccc1`, the Potency entry is “inactive”.

For the compound `CCN=C1C=CC(=C(c2ccc(N(CC)CC)cc2)c2ccc(N(CC)CC)cc2)c2ccccc21`, the Potency entry was “inactive”.

As to `CCCOc1sc(C(=O)N2CCC(c3cc(CN)ccc3F)CC2)c(C)c1Br`, the Potency entry was “inactive”.

Consider `COc1ccccc1OCCNCC(O)COc1cccc2[nH]c3ccccc3c12` (stereo not given), for which the Potency entry is “inactive”.

On to `CN1CCN(C2Cc3ccccc3Sc3ccc(Cl)cc32)CC1` (stereo not given), for which the Potency result is “inactive”.

Turning to `N[C@@H](CSSC[C@H](N)C(=O)O)C(=O)O`, the Potency entry was “inactive”.

Turning to `C[n+]1c2cc(N)ccc2cc2ccc(N)cc21` (tested in a mixture with another compound), the Potency entry is “inactive”.

As for `Nc1ccc2cc3ccc(N)cc3nc2c1`, the Potency entry is “inactive”.

As for `O=C1NCCN1CCN1CCC(c2cn(-c3ccc(F)cc3)c3ccc(Cl)cc23)CC1`, the Potency result was “inactive”.

As to `CCC(C)(C)c1cc(O)c(C(C)(C)CC)cc1O`, the Potency entry was “inactive”.

Consider `CCN=c1cc2oc3cc(NCC)c(C)cc3c(-c3ccccc3C(=O)OCC)c-2cc1C`, for which the Potency entry is “inactive”.

In the case of `COc1cc(C=C2CCC/C(=C\c3ccc(O)c(OC)c3)C2=O)ccc1O`, the Potency result was “inactive”.

Consider `C=CC(=O)OCCC#N`, for which the Potency result was “inactive”.

Regarding `C[C@]12CC[C@H]3C(=CCc4cc(O)ccc43)[C@@H]1CCC2=O`, the Potency is 5.45 µM (active).

Consider `Cc1ccc(N)cc1O`, for which the Potency result was “inactive”.
